# Test results reported in the supplement of paper PMC8975748.
# Structures can show the parent of a compound that is named as a salt.
# Test system: Saccharomyces cerevisiae BY4741 SeMeCo community
# Test: z-score of subpopulation abundance vs DMSO median, subpopulation auxotrophic for HLU; higher = larger share of this subpopulation than in DMSO controls
# Details: 10 µM; 24 h; SM minimal medium; subpopulation (auxotrophy): HLU
# Procedure: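 Fluorescent four-plasmid SeMeCo (self-establishing metabolically cooperating S. cerevisiae BY4741 community; plasmids pH-mRuby2, pL-mWasabi, pU-eCFP, pM-TagRFP657) was grown 24 h in minimal SM medium with each Selleck FDA-approved drug at 10 µM in 384-well plates. Cells were fixed and imaged by high-content confocal microscopy. For each auxotrophic subpopulation (and the prototroph), a z-score gives the deviation from the DMSO vehicle-control population median.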
row,Structure (SMILES),z-score of subpopulation abundance
1,CCN(CC)CCOc1ccc2c(c1)C(=O)c1cc(OCCN(CC)CC)ccc1-2 [Tilorone dihydrochloride],-0.23
2,CC[C@H]1OC(=O)[C@H](C)[C@@H](O[C@H]2C[C@@](C)(OC)[C@@H](O)[C@H](C)O2)[C@H](C)[C@@H](O[C@@H]2O[C@H](C)C[C@H](N(C)C)[C@H]2O)[C@](C)(O)C[C@@H](C)C(=O)[C@H](C)[C@@H](O)[C@]1(C)O [Erythromycin],1
3,Cn1cc(C(=O)[C@@H]2CCc3[nH]cnc3C2)c2ccccc21 [Ramosetron Hydrochloride],0.86
4,Cn1c(=O)c2c(ncn2CC(O)CO)n(C)c1=O (stereo not given) [Dyphylline],-0.29
5,Cc1c(Cl)cccc1Nc1ccccc1C(=O)O [Tolfenamic Acid],-1.46
6,CN1CCN(c2c(F)cc3c(=O)c(C(=O)O)cn4c3c2OCN4C)CC1 [Marbofloxacin],-0.27
7,CC(=O)OCC(COC(C)=O)OC(C)=O [Triacetin],-1.12
8,Nc1nc2c(ncn2COCCO)c(=O)[nH]1 [Aciclovir],-0.88
9,CCC[C@@H]1C[C@@H](C(=O)N[C@@H]([C@H]2O[C@H](SC)[C@H](OP(=O)(O)O)[C@@H](O)[C@H]2O)[C@H](C)Cl)N(C)C1 [Clindamycin Phosphate],-0.85
10,CCC1=C(C)CN(C(=O)NCCc2ccc(S(=O)(=O)NC(=O)N[C@H]3CC[C@H](C)CC3)cc2)C1=O [Glimepiride],0.26
11,CC1=C(C(=O)O)N2C(=O)[C@@H](NC(=O)[C@H](N)c3ccccc3)[C@H]2SC1 [Cephalexin],-0.6
12,COCCCN1CCC(NC(=O)c2cc(Cl)c(N)c3c2OCC3)CC1 [Prucalopride Succinate],1.78
13,CCn1cc(C(=O)O)c(=O)c2cc(F)c(N3CCNC(C)C3)c(F)c21 (stereo not given) [Lomefloxacin HCl],1.38
14,CC1(C)S[C@@H]2[C@H](NC(=O)[C@H](N)c3ccc(O)cc3)C(=O)N2[C@H]1C(=O)O [Amoxicillin trihydrate],0.3
15,CCc1cccc2c3c([nH]c12)C(CC)(CC(=O)O)OCC3 (stereo not given) [Etodolac],-0.48
16,OC(CCCN1CCCCC1)(c1ccccc1)c1ccccc1 [Diphenidol HCl],-0.05
17,CC[C@H]1OC(=O)[C@H](C)[C@@H](O[C@H]2C[C@@](C)(OC)[C@@H](O)[C@H](C)O2)[C@H](C)[C@@H](O[C@@H]2O[C@H](C)C[C@H](N(C)C)[C@H]2O)[C@](C)(O)C[C@@H](C)CN(C)[C@H](C)[C@@H](O)[C@]1(C)O [Azithromycin Dihydrate],-0.73
18,O=S1(=O)CCN(CN2CCS(=O)(=O)NC2)CN1 [Taurolidine],-0.43
19,COc1ccnc(C[S+]([O-])c2nc3cc(-n4cccc4)ccc3[nH]2)c1C (stereo not given) [Ilaprazole sodium],2.72
20,CCC[C@@H]1C[C@@H](C(=O)N[C@@H]([C@H]2O[C@H](SC)[C@H](O)[C@@H](O)[C@H]2O)[C@@H](C)O)N(C)C1 [Lincomycin Hydrochloride Monohydrate],0.91

row,Structure (SMILES),z-score of subpopulation abundance
1,CC[C@H]1OC(=O)[C@H](C)[C@@H](O[C@H]2C[C@@](C)(OC)[C@@H](O)[C@H](C)O2)[C@H](C)[C@@H](O[C@@H]2O[C@H](C)C[C@H](N(C)C)[C@H]2O)[C@](C)(O)C[C@@H](C)C(=O)[C@H](C)[C@@H](O)[C@]1(C)O [Erythromycin thiocyanate],-0.56
2,CN1CCOC(c2ccccc2)c2ccccc2C1 (stereo not given) [Nefopam HCl],-0.39
3,CCn1cc(C(=O)O)c(=O)c2ccc(C)nc21 [Nalidixic acid],-0.15
4,NCc1ccccc1CC(=O)N[C@@H]1C(=O)N2C(C(=O)O)=C(CSc3nnnn3CC(=O)O)CS[C@H]12 [Ceforanide],0.38
5,O=C1N=C(O)NC1(c1ccccc1)c1ccccc1 [Phenytoin Sodium],0.17
6,CN(C)CCC=C1c2ccccc2C=Cc2ccccc21 [Cyclobenzaprine HCl],-0.46
7,CN(CCN1CCC(OC(=O)Nc2ccccc2-c2ccccc2)CC1)C(=O)c1ccc(CN2CCC(C(N)=O)CC2)cc1 [Revefenacin],-0.13
8,O=C(O)C1=C(CSc2nnnn2CS(=O)(=O)O)CS[C@@H]2[C@H](NC(=O)[C@H](O)c3ccccc3)C(=O)N12 [Cefonicid sodium],0.39
9,CCC(=O)NS(=O)(=O)c1ccc(-c2c(-c3ccccc3)noc2C)cc1 [Parecoxib Sodium],0.91
10,CC1=Nc2ccc(Cl)cc2S(=O)(=O)N1 [Diazoxide],-0.88
11,CCCOc1ccc(C(=O)OCCN(CC)CC)cc1N [Proparacaine HCl],-0.61
12,COCCOC(=O)C1=C(C)NC(C)=C(C(=O)OC/C=C/c2ccccc2)C1c1cccc([N+](=O)[O-])c1 (stereo not given) [Cilnidipine],1.34
13,CN[C@@H]1[C@H](O[C@H]2[C@H](O[C@H]3[C@H](O)[C@@H](O)[C@H](NC(=N)N)[C@@H](O)[C@@H]3NC(=N)N)O[C@@H](C)[C@]2(O)CO)O[C@@H](CO)[C@H](O)[C@H]1O [Dihydrostreptomycin sulfate],-1
14,CC(C)c1nc(N(C)S(C)(=O)=O)nc(-c2ccc(F)cc2)c1/C=C/[C@@H](O)C[C@@H](O)CC(=O)O [Rosuvastatin],1.68
15,CC[C@H](C)C(=O)O[C@H]1C[C@H](O)C=C2C=C[C@H](C)[C@H](CC[C@@H](O)C[C@@H](O)CC(=O)O)[C@H]21 [Pravastatin],-0.44
16,O=c1[nH]c2ccccc2n1CCN1CCN(c2cccc(C(F)(F)F)c2)CC1 [Flibanserin],-0.49
17,CN1[C@@H]2CC[C@H]1C[C@@H](OC(c1ccccc1)c1ccccc1)C2 [Benztropine mesylate],-0.48
18,O=C1c2c(O)ccc(O)c2C(=O)c2c(NCCNCCO)ccc(NCCNCCO)c21 [Mitoxantrone 2HCl],54.8
19,C[n+]1ccccc1/C=N/O [Pralidoxime chloride],-0.43
20,CCCNC(C)C(=O)Nc1ccccc1C (stereo not given) [Prilocaine hydrochloride],-0.01
